PubChem BioAssay AID1347383 (Zoeller Lab, School of Medicine, Boston University, 2020)
The source made the active and inactive calls.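 How the source made its calls: active means cell survival after UV exposure 2 SD above solvent-only control wells at 10 µM, confirmed on one or two repeats; inactive means the rest.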

Test: cell survival after pyrene fatty acid photosensitization – ZR-82 cells, Analyticon library, screen 2, phospholipid biosynthesis inhibitor project, primary screen (AID 1347383);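 further: survival reflects blocked phospholipid synthesis cutting uptake of the phototoxic fatty acid; compound and fatty acid exposure 3 h then viability read next day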
Conditions: ZR-82 CHO cells, pyrene-fatty acid UV killing, CellTiter Blue; at 10 µM; peroxisome-deficient CHO-K1 variant; with DGAT-1, DGAT-2 and ACAT inhibitors

Question: Which outcome does the source give for `O=C(OCc1ccccc1)c1ccccc1` here?
Answer: inactive

Question: With `O=C1CC(c2ccc(O)cc2O)Oc2cc(O)cc(O)c21` (stereo not given) as the compound, how does the outcome read?
Answer: inactive

Question: For `CC1CCC2(C)C(CC(O)C(O)C23CO3)C1(C)CCC1=CC(O)OC1=O` (stereo not given), which outcome is on record?
Answer: inactive

Question: Which outcome does the source give for `CC(=O)N[C@@H](C(=O)O[C@H]1CCC(C)(C)[C@@H]2CCC3=C(COC3=O)[C@@]12C)C(C)C` here?
Answer: inactive

Question: For `COc1c2cc(c(O)c1OC)CCCCC(O)CCc1ccc(O)c-2c1` (stereo not given), which outcome is on record?
Answer: inactive

Question: With `O=C(O)C1(O)C[C@@H](O)C(O)[C@H](O)C1` (stereo not given in full) as the compound, how does the outcome read?
Answer: inactive

Question: Which outcome does the source give for `C=C1C[C@]23C[C@H]4C5[C@]6(C)CC(=O)C[C@]57C(C2C(O)[C@H]1C(O)C37)N4C6` (stereo not given in full) here?
Answer: inactive

Question: With `COC(=O)/C=C/C1(O)C=CC(=O)C=C1` as the compound, how does the outcome read?
Answer: inactive

Question: With `CSCC1OC(n2cnc3c(=O)[nH]cnc32)C(O)C1O` (stereo not given) as the compound, how does the outcome read?
Answer: inactive

Question: With `O=C(/C=C/c1ccc(O)cc1)c1c(O)cc(O)cc1O` as the compound, how does the outcome read?
Answer: inactive

Question: For `C[N+](C)(C)C(Cc1c[nH]c2ccccc12)C(=O)[O-]` (stereo not given), which outcome is on record?
Answer: inactive

Question: Which outcome does the source give for `COc1c2c(c(OC)c3oc(=O)ccc13)OC(C)(C)C(O)C2O` (stereo not given) here?
Answer: inactive

Question: With `CC(=O)OC1C(O)C2C(C)C3=CC(=O)OC3(O)CC2C2(C)CCCC(C)(CO)C12` (stereo not given) as the compound, how does the outcome read?
Answer: inactive

Question: For `O=c1c(-c2ccc(O)cc2)coc2cc(O)ccc12`, which outcome is on record?
Answer: inactive

Question: For `CC[C@]12CCCN3CCc4c(n(c5ccccc45)C(=O)C1)[C@@H]32`, which outcome is on record?
Answer: inactive

Question: For `C/C=C/C=C/C(CC(=O)O)Nc1ccc(C=O)cc1` (stereo not given), which outcome is on record?
Answer: inactive

Question: For `CCC/C=C\CC(N)CC(=O)O` (stereo not given), which outcome is on record?
Answer: inactive

Question: Which outcome does the source give for `C=CC(C)(C)c1c(OC)oc2cccc(C)c2c1=O` here?
Answer: inactive

Question: Which outcome does the source give for `C=C(C(=O)OC)[C@@H]1CC=C2C=CC(=O)[C@H](C)[C@@]2(C)C1` here?
Answer: inactive

Question: For `COc1cc(O)cc2occ(-c3ccc(O)cc3)c(=O)c12`, which outcome is on record?
Answer: inactive

Question: With `CCCCCCc1cc(O)c(C)c(OC(C)=O)c1O` as the compound, how does the outcome read?
Answer: inactive

Question: Which outcome does the source give for `CC(=O)C(C)C(O)C(C)c1ccc(CO)cc1/C=C/CO` (stereo not given) here?
Answer: inactive

Question: With `Cc1c(O)cc2c(c1O)C(=O)[C@@H](O)[C@H](c1ccc(O)c(O)c1)O2` as the compound, how does the outcome read?
Answer: inactive

Question: Which outcome does the source give for `O=C1c2ccc(O)cc2C(=O)c2ccc(O)cc21` here?
Answer: inactive

Question: With `C[C@]1(C=O)[C@H]2CC[C@]3(C)O[C@@]14C(=O)c1cc(O)ccc1C(=O)C4=C[C@@H]23` as the compound, how does the outcome read?
Answer: inactive

Question: For `C/C1=C\CCC2=CC(OC2=O)C(C)(C)/C=C\C1=O` (stereo not given), which outcome is on record?
Answer: inactive

Question: With `CC#CC#C/C=C1\C=CC2(OC=CC2OC(=O)C=C(C)C)O1` (stereo not given) as the compound, how does the outcome read?
Answer: inactive

Question: Which outcome does the source give for `O=C1c2cccc(O)c2C(=O)c2c(O)cccc21` here?
Answer: inactive

Question: Which outcome does the source give for `CC1(O)CC(C)(O)C2=C(O1)C(=O)c1ccccc12` (stereo not given) here?
Answer: inactive

Question: With `CC(=O)Oc1ccc2c(C)cc(=O)oc2c1` as the compound, how does the outcome read?
Answer: inactive

Question: For `O=c1c(O)c(-c2ccc(O)cc2O)oc2cc(O)cc(O)c12`, which outcome is on record?
Answer: inactive

Question: For `C=CC(C)(O)CC[C@@]1(C)[C@H](C)CC[C@]2(C)[C@@H]1C[C@@H](O)[C@@H](O)[C@]2(C)O` (stereo not given in full), which outcome is on record?
Answer: inactive

Question: Which outcome does the source give for `COc1c2c(nc3occc13)C(CC=C(C)C)(OC)C(O)CC2` (stereo not given) here?
Answer: inactive

Question: For `COC(=O)C1C(O)CCC2CN3CCc4c([nH]c5ccccc45)C3CC21` (stereo not given), which outcome is on record?
Answer: inactive

Question: For `CC(C)=CCC/C(C)=C/Cc1c(O)c(CC=C(C)C)c2oc3ccc(O)cc3c(=O)c2c1O`, which outcome is on record?
Answer: inactive

Question: Which outcome does the source give for `CC(C)c1ccc2c(c1)CCC1C(C)(C(=O)O)CCCC21C` (stereo not given) here?
Answer: inactive

Question: For `COc1c(OC)c(O)c2c3c(cc4ccccc42)NC(=O)c13`, which outcome is on record?
Answer: inactive

Question: With `CS/C=C/C(=O)O[C@@H]1CCC2=CC(=O)C(=C(C)C)C[C@]2(C)[C@H]1C` as the compound, how does the outcome read?
Answer: inactive

Question: Which outcome does the source give for `O=C(O)/C=C/c1ccccc1O` here?
Answer: inactive

Question: Which outcome does the source give for `CC(C)c1ccc2c(c1)C(=O)CC1C(C)(C(=O)O)CCCC21C` (stereo not given) here?
Answer: inactive

Question: With `C=C(C)[C@@H]1CC[C@]2(C(=O)O)CC[C@]3(C(=O)O)[C@H](CCC4[C@@]5(C)CCC(=O)C(C)(C)C5CC[C@]43C)C12` (stereo not given in full) as the compound, how does the outcome read?
Answer: inactive

Question: With `CO[C@H]1c2cc(C(C)C)c(O)c(O)c2[C@@]23CCCC(C)(C)C2[C@@H]1OC3=O` (stereo not given in full) as the compound, how does the outcome read?
Answer: inactive

Question: For `Cc1cc(O)cc2c(=O)oc(CC(C)O)cc12` (stereo not given), which outcome is on record?
Answer: inactive

Question: With `C=C1CC[C@@H](C)[C@](C)(CCc2ccoc2)C/C=C\C=C/1C(=O)O` as the compound, how does the outcome read?
Answer: inactive

Question: With `CC(=O)/C=C(O)/C=C/c1ccc(O)cc1` as the compound, how does the outcome read?
Answer: inactive

Question: With `CC(=O)c1c(O)cc(O)c(C/C=C(\C)CCC=C(C)C)c1O` as the compound, how does the outcome read?
Answer: inactive

Question: For `COc1cc(O)c2c(=O)c3cc(O)c(O)cc3oc2c1`, which outcome is on record?
Answer: inactive

Question: For `C=CCC1=CC(OC)(C(C)Cc2ccc3c(c2)OCO3)C(OC)=CC1=O` (stereo not given), which outcome is on record?
Answer: inactive

Question: With `C[C@H]1C=CC2=CCCC[C@@H]2[C@H]1CC[C@@H]1C[C@@H](O)CC(=O)O1` as the compound, how does the outcome read?
Answer: inactive

Question: For `O=C1CC(c2ccc(O)cc2)Oc2ccccc21` (stereo not given), which outcome is on record?
Answer: inactive

Question: With `C=CC(C)(C)c1cc2cc(CC(O)C(C)(C)O)c(OC)cc2oc1=O` (stereo not given) as the compound, how does the outcome read?
Answer: inactive

Question: With `C/C=C/C1=C(Cl)C(=O)[C@@H](O)[C@@]1(O)C(=O)OC` as the compound, how does the outcome read?
Answer: inactive

Question: For `C/C=C/C=C/C(=O)N1CC[C@]23c4ccccc4N[C@H]4N(C)c5cccc6c5[C@]42CCN([C@H]6C2OC2(C)C)[C@H]13` (stereo not given in full), which outcome is on record?
Answer: inactive

Question: With `O=C1c2ccccc2C(=O)c2c(O)ccc(O)c21` as the compound, how does the outcome read?
Answer: inactive

Question: Which outcome does the source give for `COc1cc(C2CC(=O)c3c(O)cc(O)cc3O2)ccc1O` (stereo not given) here?
Answer: inactive

Question: Which outcome does the source give for `C/C=C/[C@@H]1C=C[C@@H]2C[C@H](C)CC[C@H]2[C@]1(C)C(O)=C1C(=O)[C@@H](CO)N(C)C1=O` here?
Answer: inactive

Question: For `O=C(CCc1ccccc1)C[C@@H](O)CCc1ccccc1`, which outcome is on record?
Answer: inactive

Question: For `OCCc1ccc(O)cc1O`, which outcome is on record?
Answer: inactive

Question: For `O=C(O)C12CCCC(CO)(CO)C1CCC13CC4C(CC12)C4(CO)C3` (stereo not given), which outcome is on record?
Answer: inactive

Question: With `O=C1CC(c2ccccc2)Oc2cc(O)cc(O)c21` (stereo not given) as the compound, how does the outcome read?
Answer: inactive

Question: Which outcome does the source give for `COc1cc(CCc2ccccc2)cc(O)c1C/C=C(\C)CCC=C(C)C` here?
Answer: inactive

Question: Which outcome does the source give for `O=C(O)CCC1OC(=O)C(O)=C1c1ccccc1` (stereo not given) here?
Answer: inactive

Question: Which outcome does the source give for `COc1cc(CCC(=O)O)cc(OC)c1OC` here?
Answer: inactive

Question: Which outcome does the source give for `O=c1ccc2ccc(O[C@@H]3O[C@H](CO)[C@@H](O)[C@H](O)[C@H]3O)cc2o1` here?
Answer: inactive

Question: Which outcome does the source give for `CCC1CN2CCc3cc(OC)c(OC)cc3C2CC1CC1NCCc2cc(OC)c(OC)cc21` (stereo not given) here?
Answer: inactive
